Results published in PubChem BioAssay (NCI).
This is part of a sample that, as a whole, favours compounds with a hit. Of some 79,000 tested, about 15% had one in any assay. Values without a mark were called inactive. Calls of active or inactive are those of the source. No stated cut-off is given here; in the data, active means growth inhibition above about 70%; inactive means the rest.

Columns and labels:
[1] = NCI Yeast Anticancer Drug Screen. Data for the rad50 strain (AID 155);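 further: 0% = growth of vehicle-only cultures of the same strain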; conditions: S. cerevisiae rad50 strain growth inhibition; at 50.0 µM; stronger effect = higher value
Summary of the method: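 Genetically altered yeast (DNA repair pathway); compound treatment; growth inhibition vs vehicle ctrl.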

[2] = NCI Yeast Anticancer Drug Screen. Data for the mec2-1 strain (AID 157); conditions: S. cerevisiae mec2-1 strain, at 50.0 µM, stronger effect = higher value
Summary of the method: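 Compounds were applied to mec2-1 yeast cells. Their growth was then compared with that of vehicle-treated cultures to give growth inhibition.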

[3] = NCI Yeast Anticancer Drug Screen. Data for the sgs1 mgt1 strain (AID 161);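 further: 0% = growth of cultures given vehicle only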; conditions: S. cerevisiae sgs1 mgt1 strain, at 50.0 µM, stronger effect = higher value
Summary of the method: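 Growth of a repair-deficient yeast mutant was monitored after compound treatment and expressed as inhibition relative to vehicle-treated cultures.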

[4] = NCI Yeast Anticancer Drug Screen. Data for the cln2 rad14 strain (AID 165);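 further: 0% = growth equal to vehicle treated cultures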; conditions: S. cerevisiae cln2 rad14 strain, at 50.0 µM, stronger effect = higher value
Summary of the method: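 Strain: cln2 rad14 yeast, altered in cell cycle control and DNA damage repair. Read-out: growth inhibition vs vehicle.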

[5] = NCI Yeast Anticancer Drug Screen. Data for the bub3 strain (AID 167); conditions: S. cerevisiae bub3 mutant strain, at 50.0 µM, stronger effect = higher value
Summary of the method: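 Yeast carrying a defined mutation is treated with each compound, and growth is compared with that of vehicle-exposed cells to give inhibition.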

[6] = NCI Yeast Anticancer Drug Screen. Data for the mlh1 rad18 strain (AID 175); conditions: S. cerevisiae mlh1 rad18 strain growth inhibition; at 50.0 µM; stronger effect = higher value
Summary of the method: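 A repair-deficient yeast strain is exposed to test compound, and growth is scored relative to vehicle-treated controls.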

## CCOC(=O)C1=C(O)c2ccccc2S(=O)(=O)N1C (tested in a mixture with another compound)
[1]
  growth inhibition: 4.05%
[2]
  growth inhibition: 20.3%
[3]
  growth inhibition: 14%
[4]
  growth inhibition: -18.9%
[5]
  growth inhibition: -25.6%
[6]
  growth inhibition: 0%

## O=C(Nc1ccc(Cl)cc1)OCCSc1nc2ccccc2s1
[1]
  growth inhibition: -6.05%
[2]
  growth inhibition: -30.1%
[3]
  growth inhibition: 21.5%
[4]
  growth inhibition: 9.35%
[5]
  growth inhibition: 4.55%
[6]
  growth inhibition: -3.9%

## N#CC1(C#N)C2(c3ccccc3)OC(c3ccccc3)(c3cc4ccccc4cc32)C1(C#N)C#N
[1]
  growth inhibition: 1.75%
[2]
  growth inhibition: 20.1%
[3]
  growth inhibition: -4.1%
[4]
  growth inhibition: 14.1%
[5]
  growth inhibition: 8%
[6]
  growth inhibition: 29.1%

## Cc1ccc(-c2c(C#N)c(-c3ccccc3)n(NS(=O)(=O)c3ccccc3)c(=O)c2C#N)cc1
[1]
  growth inhibition: 42.1%
[2]
  growth inhibition: 49.8%
[3]
  growth inhibition: 47.1%
[4]
  growth inhibition: 51.2%
[5]
  growth inhibition: 49.6%
[6]
  growth inhibition: 51.1%

## CCCCc1ccc(Nc2c(C(=O)OCC)cnc3cc4c(cc23)OCO4)cc1
[1]
  growth inhibition: 4.6%
[2]
  growth inhibition: -12.4%
[3]
  growth inhibition: -15.2%
[4]
  growth inhibition: 8.5%
[5]
  growth inhibition: 3.95%
[6]
  growth inhibition: -17.4%

## O=C(c1cccc([N+](=O)[O-])c1)N1CCOCC1
[1]
  growth inhibition: -2.65%
[2]
  growth inhibition: -10%
[3]
  growth inhibition: 1.45%
[4]
  growth inhibition: -36.4%
[5]
  growth inhibition: 3.7%
[6]
  growth inhibition: 14.1%

## CCN(CC)CC1CO1 (stereo not given)
[1]
  growth inhibition: -8.15%
[2]
  growth inhibition: -12.1%
[3]
  growth inhibition: 3.35%
[4]
  growth inhibition: -3.5%
[5]
  growth inhibition: -11.7%
[6]
  growth inhibition: 9.2%

## Cc1cncc(NS(=O)(=O)c2ccc(N)cc2)n1
[1]
  growth inhibition: 0.7%
[2]
  growth inhibition: 8.7%
[3]
  growth inhibition: -5.45%
[4]
  growth inhibition: -13.9%
[5]
  growth inhibition: 10%
[6]
  growth inhibition: 6.9%

## COP(=O)(OC)C1c2cc(Cl)ccc2-c2c(Cl)cc(Cl)cc21 (stereo not given)
[1]
  growth inhibition: 88.8% (active)
[2]
  growth inhibition: 67.9%
[3]
  growth inhibition: 83.7% (active)
[4]
  growth inhibition: 49.5%
[5]
  growth inhibition: 32.6%
[6]
  growth inhibition: 68.8%

## CN(C)C1C=CS(=O)(=O)C1 (stereo not given)
[1]
  growth inhibition: -9.55%
[2]
  growth inhibition: -13.9%
[3]
  growth inhibition: -4.4%
[4]
  growth inhibition: -47.5%
[5]
  growth inhibition: 0.95%
[6]
  growth inhibition: -4.95%

## C/C(=C1/CCOC1=O)c1cccc(/C(C)=C2\CCOC2=O)c1
[1]
  growth inhibition: 3.9%
[2]
  growth inhibition: 3.55%
[3]
  growth inhibition: -3.05%
[4]
  growth inhibition: -29.4%
[5]
  growth inhibition: 5.35%
[6]
  growth inhibition: 2.75%

## CCOC(=O)CN
[1]
  growth inhibition: -0.25%
[2]
  growth inhibition: 7.7%
[3]
  growth inhibition: 2.15%
[4]
  growth inhibition: -0.4%
[5]
  growth inhibition: -2%
[6]
  growth inhibition: 14.1%

## O=C(NO)c1ccc(O)c(O)c1
[1]
  growth inhibition: 2.1%
[2]
  growth inhibition: 14.4%
[3]
  growth inhibition: 5.55%
[4]
  growth inhibition: -8.25%
[5]
  growth inhibition: -8.45%
[6]
  growth inhibition: -39%

## CC(C)(C)CC(C)(C)c1ccc(OCCOc2ccc(S(=O)(=O)O)cc2[N+](=O)[O-])cc1
[1]
  growth inhibition: 68.8%
[2]
  growth inhibition: 30.9%
[3]
  growth inhibition: 71.7% (active)
[4]
  growth inhibition: 1.65%
[5]
  growth inhibition: -8.85%
[6]
  growth inhibition: 37.2%

## O/N=C(/c1ccccc1)C1CCCCC1
[1]
  growth inhibition: 20.7%
[2]
  growth inhibition: -1.05%
[3]
  growth inhibition: 13%
[4]
  growth inhibition: -0.15%
[5]
  growth inhibition: -8.5%
[6]
  growth inhibition: 10.3%

## O=C(Nc1c(Cl)cccc1Cl)Nc1c(Cl)cccc1Cl
[1]
  growth inhibition: -0.95%
[2]
  growth inhibition: -4.85%
[3]
  growth inhibition: 21.1%
[4]
  growth inhibition: 6.7%
[5]
  growth inhibition: 16.8%
[6]
  growth inhibition: 10.9%

## C1CC2N=NC1C21CC1.[Cl][Cu][Cl]
[1]
  growth inhibition: 1.2%
[2]
  growth inhibition: 1.7%
[3]
  growth inhibition: -3.75%
[4]
  growth inhibition: -8.15%
[5]
  growth inhibition: 8.7%
[6]
  growth inhibition: -10%

## N#CCC(=O)N1CCCC1
[1]
  growth inhibition: -23.1%
[2]
  growth inhibition: -32.3%
[3]
  growth inhibition: -3.8%
[4]
  growth inhibition: -8.6%
[5]
  growth inhibition: -14.3%
[6]
  growth inhibition: -26.2%

## NC(CCCC(N)C(=O)c1ccccc1)C(=O)c1ccccc1 (stereo not given)
[1]
  growth inhibition: -13.7%
[2]
  growth inhibition: 2.35%
[3]
  growth inhibition: -1.5%
[4]
  growth inhibition: -15.5%
[5]
  growth inhibition: -11.3%
[6]
  growth inhibition: 3.35%

## Cc1cc(C(=O)N/N=C/c2cc(Cl)cc(Cl)c2O)c2cc(Br)ccc2n1
[1]
  growth inhibition: 61.5%
[2]
  growth inhibition: 25.4%
[3]
  growth inhibition: 54%
[4]
  growth inhibition: 15.9%
[5]
  growth inhibition: -0.2%
[6]
  growth inhibition: 45%

## Cc1nnc(CC#N)n1NC(=O)CC#N
[1]
  growth inhibition: 3.95%
[2]
  growth inhibition: -3.15%
[3]
  growth inhibition: -2.7%
[4]
  growth inhibition: -18%
[5]
  growth inhibition: 8.65%
[6]
  growth inhibition: 9.95%

## [C-]#[N+]N=P(c1ccccc1)(c1ccccc1)c1ccccc1
[1]
  growth inhibition: -18%
[2]
  growth inhibition: -20.8%
[3]
  growth inhibition: -27.9%
[4]
  growth inhibition: 3.2%
[5]
  growth inhibition: -8.65%
[6]
  growth inhibition: 5.65%

## c1ccc2c(c1)OP1(=NP3(=NP4(=NP5(=N1)Oc1ccccc1-c1ccccc1O5)Oc1ccccc1-c1ccccc1O4)Oc1ccccc1-c1ccccc1O3)Oc1ccccc1-2
[1]
  growth inhibition: 7.8%
[2]
  growth inhibition: 6.3%
[3]
  growth inhibition: -30.5%
[4]
  growth inhibition: -4.1%
[5]
  growth inhibition: -1.1%
[6]
  growth inhibition: 17.2%

## C[n+]1cc(-c2ccccc2)cc2ccccc21
[1]
  growth inhibition: -1.4%
[2]
  growth inhibition: 17.9%
[3]
  growth inhibition: -0.3%
[4]
  growth inhibition: -17.6%
[5]
  growth inhibition: 4.5%
[6]
  growth inhibition: -14.5%

## CCOC(=O)/C(F)=C/c1cccc(C)c1
[1]
  growth inhibition: -5.05%
[2]
  growth inhibition: -23%
[3]
  growth inhibition: -17.9%
[4]
  growth inhibition: -4.7%
[5]
  growth inhibition: -5.45%
[6]
  growth inhibition: -3.1%

## Nc1nc(N)nc(SCCO)n1
[1]
  growth inhibition: -25.1%
[2]
  growth inhibition: 1.55%
[3]
  growth inhibition: -14.1%
[4]
  growth inhibition: -44.8%
[5]
  growth inhibition: -4.75%
[6]
  growth inhibition: -8.45%

## COc1ccc(C(C)=O)cc1CCCOC(C)=O
[1]
  growth inhibition: -0.7%
[2]
  growth inhibition: -1.35%
[3]
  growth inhibition: -7.5%
[4]
  growth inhibition: 10.7%
[5]
  growth inhibition: 9%
[6]
  growth inhibition: -2.6%

## Cc1c(Cc2ccccc2)c(N2CCOCC2)n2c(nc3ccccc32)c1C#N
[1]
  growth inhibition: 4.75%
[2]
  growth inhibition: 5.25%
[3]
  growth inhibition: 0.65%
[4]
  growth inhibition: -4.55%
[5]
  growth inhibition: -2.8%
[6]
  growth inhibition: 5.65%

## CC1(C)CCc2cc3c(O)c(-c4ccccc4)c(=O)oc3cc2O1
[1]
  growth inhibition: -9.45%
[2]
  growth inhibition: 2.15%
[3]
  growth inhibition: -0.65%
[4]
  growth inhibition: -17.2%
[5]
  growth inhibition: -5.75%
[6]
  growth inhibition: 7.45%

## CC1(C)CC23C(=O)N(c4ccccc4)C(=Nc4ccccc4)NC2=CC(C#N)=C(C#N)C3O1 (stereo not given)
[1]
  growth inhibition: 2.6%
[2]
  growth inhibition: -3.9%
[3]
  growth inhibition: 5.3%
[4]
  growth inhibition: 23.9%
[5]
  growth inhibition: 0.85%
[6]
  growth inhibition: -15.8%

## CCOC(=O)OC1CC2CC(OC(=O)OCC)c3cccc(Br)c3C2c2ccccc21 (stereo not given)
[1]
  growth inhibition: 25.1%
[2]
  growth inhibition: 12.9%
[3]
  growth inhibition: 18.8%
[4]
  growth inhibition: 0.05%
[5]
  growth inhibition: -5.3%
[6]
  growth inhibition: 33.7%

## CCOC(=O)COc1cc2c(cc1C(CC)c1ccccc1)OCO2 (stereo not given)
[1]
  growth inhibition: -7.85%
[2]
  growth inhibition: -1.45%
[3]
  growth inhibition: -3.25%
[4]
  growth inhibition: 5.95%
[5]
  growth inhibition: 9.45%
[6]
  growth inhibition: 2.9%

## O=C1NC2C1C1c3ccccc3C2C12CC2 (stereo not given)
[1]
  growth inhibition: -11.1%
[2]
  growth inhibition: -7.95%
[3]
  growth inhibition: -13.6%
[4]
  growth inhibition: -11.8%
[5]
  growth inhibition: 13.1%
[6]
  growth inhibition: -1.85%

## CCCCN(CCCC)Cc1ccnc(C)c1O
[1]
  growth inhibition: -9.3%
[2]
  growth inhibition: 5.85%
[3]
  growth inhibition: -8.5%
[4]
  growth inhibition: 8.7%
[5]
  growth inhibition: 3.75%
[6]
  growth inhibition: 7.9%

## C=C(C)C1Cc2c(cc(O)c3c(=O)c4c(oc23)C(O)Oc2cc(OC)c(OC)cc2-4)O1 (stereo not given)
[1]
  growth inhibition: 9.15%
[2]
  growth inhibition: -0.95%
[3]
  growth inhibition: 0.9%
[4]
  growth inhibition: -3.85%
[5]
  growth inhibition: 2.85%
[6]
  growth inhibition: 16.9%

## O=S(=O)(CCl)Nc1ccncc1
[1]
  growth inhibition: -16.6%
[2]
  growth inhibition: -9.6%
[3]
  growth inhibition: -25.6%
[4]
  growth inhibition: -77.2%
[5]
  growth inhibition: 3.1%
[6]
  growth inhibition: -16.8%

## NNC(=O)C1CCC(=O)N1S(=O)(=O)c1ccccc1 (stereo not given)
[1]
  growth inhibition: -14%
[2]
  growth inhibition: -12.1%
[3]
  growth inhibition: -22%
[4]
  growth inhibition: 8.95%
[5]
  growth inhibition: -2.25%
[6]
  growth inhibition: -25.6%

## CC(C)=CCC/C(C)=C/CN
[1]
  growth inhibition: 9.25%
[2]
  growth inhibition: -2.6%
[3]
  growth inhibition: 20.4%
[4]
  growth inhibition: -17.6%
[5]
  growth inhibition: 9%
[6]
  growth inhibition: 6.15%

## C=CCc1nc2c([nH]1)c(=O)n(C)c(=O)n2C
[1]
  growth inhibition: 33.5%
[2]
  growth inhibition: -2.2%
[3]
  growth inhibition: 37.6%
[4]
  growth inhibition: 11.7%
[5]
  growth inhibition: -6.8%
[6]
  growth inhibition: 18.6%

## CC1COC(C(C)c2ccccc2)O1 (stereo not given)
[1]
  growth inhibition: -0.05%
[2]
  growth inhibition: -18.4%
[3]
  growth inhibition: -10.8%
[4]
  growth inhibition: -35.2%
[5]
  growth inhibition: -29.9%
[6]
  growth inhibition: 6.1%
